Consider eleven compounds from PubChem BioAssay (NCATS).

Active and inactive are the calls of the source. Calls follow the shape of the full dose curve.

For this experiment the following is noted: Ebola virus entry cell assay, ratio channel.
For `NC(=O)[C@@H]1CCCN1C(=O)[C@H](Cc1cnc[nH]1)NC(=O)[C@@H]1CCC(=O)N1`, the outcome was inactive.

As to `CCCC(C)(COC(N)=O)COC(N)=O`, the outcome was inactive.

On to `CC(=O)NC[C@H]1CN(c2ccc(N3CCOCC3)c(F)c2)C(=O)O1`, for which the result was inactive.

With `Nc1ccn([C@@H]2O[C@H](CO)[C@@H](O)C2O)c(=O)n1` (stereo partly specified), the result was inactive.

On to `Nc1ccn([C@@H]2CS[C@H](CO)O2)c(=O)n1`, for which the outcome was inactive.

Regarding `C[N+]1(C)[C@@H]2CC(OC(=O)C(O)(c3cccs3)c3cccs3)C[C@H]1[C@@H]1O[C@@H]12` (stereo partly specified), the result was inactive.

In the case of `Nc1nc(Cl)nc2c1ncn2[C@H]1C[C@H](O)[C@@H](CO)O1`, the result was inactive.

Consider `Cc1nnc2n1-c1ccc(Cl)cc1C(c1ccccc1Cl)=NC2`, for which the outcome was inactive.

As to `Cc1c(N)nc([C@H](CC(N)=O)NC[C@H](N)C(N)=O)nc1C(=O)N[C@H](C(=O)N[C@H](C)[C@@H](O)[C@H](C)C(=O)N[C@H](C(=O)NCCc1nc(-c2nc(C(=O)NCCCCN=C(N)N)cs2)cs1)[C@@H](C)O)[C@@H](O[C@@H]1O[C@@H](CO)[C@@H](O)[C@H](O)[C@@H]1O[C@H]1O[C@H](CO)[C@@H](O)[C@H](OC(N)=O)[C@@H]1O)c1cnc[nH]1`, the outcome was inactive.

Regarding `Nc1ccn(C[C@@H](CO)OCP(=O)(O)O)c(=O)n1`, the result was inactive.

Turning to `CC[C@H]1OC(=O)[C@H](C)C(=O)[C@H](C)[C@@H](O[C@@H]2O[C@H](C)C[C@H](N(C)C)[C@H]2O)[C@](C)(OC)C[C@@H](C)C(=O)[C@H](C)[C@H]2N(CCCCn3cnc(-c4cccnc4)c3)C(=O)O[C@]12C`, the outcome was inactive.
